# Laboratory results as given in PubChem BioAssay (NCI).
# Compounds without any hit were thinned out: in the full panel of roughly 83,000, 20% have a hit.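 Percent growth is the endpoint: 0 to 100 indicates growth inhibition (40 means 60% inhibition), 0 means no net growth, and negative values indicate cell death.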 A number with no mark means an inactive call. Activity calls are given as the source filed them. Rule for the calls: active = growth percent below 10; inactive = the rest.
# Legend:
# Assay in all cases: NCI-60 one-dose screen, 48 h (100 = growth as untreated, 0 = no growth, -100 = all killed)
# Details in all cases: 10 µM unless noted
# NCI-H23 lung = tested on: NCI-H23 lung
# NCI-H226 lung = tested on: NCI-H226 lung
# NCI-H322M lung = tested on: NCI-H322M lung
# HOP-62 NSCLC = tested on: HOP-62 NSCLC
# NCI-H460 lung = tested on: NCI-H460 lung
# HOP-92 NSCLC = tested on: HOP-92 NSCLC
# NCI-H522 lung = tested on: NCI-H522 lung
# A549/ATCC NSCLC = tested on: A549/ATCC NSCLC
# 786-0 renal = tested on: 786-0 renal
# COLO 205 colon = tested on: COLO 205 colon
Structure (SMILES),growth (NCI-H23 lung),growth (NCI-H226 lung),growth (NCI-H322M lung),growth (HOP-62 NSCLC),growth (NCI-H460 lung),growth (HOP-92 NSCLC),growth (NCI-H522 lung),growth (A549/ATCC NSCLC),growth (786-0 renal),growth (COLO 205 colon)
C=C1C(=O)O[C@@H]2[C@@H]3O[C@@](C)(CC/C=C(\C)CCC[C@@H]2C)[C@H](O)C[C@@H]13,81.6%,65.7%,97.3%,81.2%,89.8%,1.79% (active),-16.5% (active),95.3%,79.1%,47.1%
Nc1nc(=O)c2ccccc2s1,109%,112%,108%,98.2%,115%,94.5%,122%,111%,103%,107%
CC(=O)OC[C@]12CC[C@H]3[C@@H](C[C@H]4O[C@]45CC=CC(=O)[C@]35C)[C@]1(O)CC[C@@]2(O)[C@@](C)(O)C1CC(C)=C(C)C(=O)O1 (stereo not given in full),-32.9% (active),-28.5% (active),-54.2% (active),-34% (active),-51.3% (active),-34.6% (active),-54.1% (active),6.23% (active),-19.6% (active),-35.7% (active)
O=C(/C=C/c1ccccc1)c1cccc(O)c1,96.7%,109%,113%,103%,110%,82.8%,116%,86%,94.2%,107%
O=C(NNC(=O)N1c2ccccc2C=Cc2ccccc21)c1ccc2ccccc2c1,98.4%,95.5%,99%,99.1%,100%,81.4%,85.9%,95.7%,96.1%,101%
O=C1/C(=C/c2ccccc2)CN(C(=O)CCN2CCC(=NO)CC2)C/C1=C\c1ccccc1,1.59% (active),104%,34%,49.9%,-32.2% (active),77.6%,-61.4% (active),71.3%,-25.8% (active),-46.8% (active)
C=C(C)[C@@H]1C[C@H](O)Cc2cc(F)ccc2N1,96.9%,95.6%,102%,87.4%,101%,95.6%,93.7%,97.5%,105%,101%
Cc1ccc(S(=O)(=O)Nc2c(Br)cc(Br)cc2C(N)=O)cc1,96%,102%,88.4%,109%,105%,94.4%,115%,117%,101%,103%
Cc1ccc(CSC(=N)N)cc1C,108%,104%,111%,110%,109%,67.4%,101%,103%,103%,107%
C=C1CCC2C3(C)COC(c4ccccc4)OC3CCC2(C)C1/C=C/C1=CCOC1=O (stereo not given),74.6%,85.8%,64.3%,113%,93.6%,68.4%,63.6%,43.5%,94.3%,17.4%
COc1cc(/C=C/C(=O)/C=C/c2cc(OC)c3c(c2)OCO3)cc2c1OCO2,80.5%,78.8%,108%,106%,105%,83.9%,101%,93.5%,100%,96.5%
CN1CCN(Cc2ccc(NC(=O)c3nc4ccc5[nH]ncc5c4c4c3CCC4)cc2C(F)(F)F)CC1,19.2%,73.9%,-50.9% (active),-78.7% (active),-84.2% (active),65.5%,-71.1% (active),-71.6% (active),-96.5% (active),-43% (active)
CCC(C)/C(=C\C#N)NCCCN/C(=C/C#N)C(C)CC (stereo not given),97.3%,103%,103%,106%,116%,86.5%,83.5%,103%,98.1%,111%
Cc1ccc(S(=O)(=O)C2=C3C(=C(c4ccccc4)c4ccccc43)CN(S(=O)(=O)c3ccc(C)cc3)C2)cc1,47.1%,79.1%,93.8%,88.6%,63.8%,3.21% (active),-45.9% (active),70.9%,5.02% (active),71.3%
O=C(c1c[nH]c(=O)c(-c2ccccc2)c1)c1ccccc1O,91.7%,88.7%,82.7%,86.3%,96.1%,70.2%,87.2%,93.5%,88.2%,98.1%
COc1ccc(S(=O)(=O)Nc2cc(/C=C\c3cc(OC)c(OC)c(OC)c3)cc(OC)c2OC)cc1,36.2%,35.2%,27.1%,52.9%,8.41% (active),20.1%,-21.4% (active),21.2%,14%,-62.4% (active)
COc1ccc(Cn2cc3c(c2-c2cc(OC)c(OC)c(OC)c2)CCc2cnoc2-3)cc1,22.8%,19.8%,35.8%,64.2%,4.4% (active),77.1%,24.7%,25.2%,36.3%,-27.7% (active)
COc1ccc(-c2cn(-c3cccc(C(=O)/C=C/c4cc(OC)c(OC)c(OC)c4)c3)c(=O)[nH]2)cc1OC,93.9%,87.9%,95.5%,93%,91%,61.2%,74.4%,89.5%,80.2%,90.9%
CCN(CC)CCCNc1nccc2ccc(Cl)cc12,107%,97.9%,104%,96.5%,103%,68.1%,102%,94.9%,104%,108%
COc1ccc(/C=C2/C(=O)NC(SCC(=O)N3CCN(c4cc5c(cc4F)c(=O)c(C(=O)O)cn5C4CC4)CC3)=NC2N)cc1OC (stereo not given),102%,98.5%,111%,110%,107%,101%,99%,107%,102%,113%
COc1ccc(/C(C#N)=C/c2cc(OC)c(OC)c(OC)c2)cc1,62.3%,70.6%,59.7%,46.7%,16.9%,31.6%,15.8%,32.5%,51.2%,24.3%
C=CCn1c2ccccc2c2c3c(c4c5ccccc5n(CC=C)c4c21)C(=O)N(O)C3=O,24.2%,-97.9% (active),52.8%,-1.11% (active),8.86% (active),77.2%,-62.5% (active),37.7%,15.1%,56.5%
O=C(O)c1nc(-c2ccccc2)oc1N1CCOCC1,98%,103%,91.8%,97%,102%,84.6%,95.9%,100%,97.5%,102%
COc1ccc(/C=C2\N=C(c3ccccc3)N(C(=O)c3ccccc3O)NC2=O)cc1,89.7%,101%,105%,99.1%,98.7%,75.5%,100%,97.3%,89.8%,112%
Nc1nc(Nc2cc(Cl)cc(Cl)c2)nn1S(=O)(=O)c1ccc2ccccc2c1,66.5%,66.7%,76.4%,66%,27.8%,-10.4% (active),69%,42.7%,25.5%,66.5%
CCCCCCCCC(C)OC(=O)c1nn(C(C)=O)c2ccccc12 (stereo not given),89.3%,105%,102%,97.7%,110%,98.7%,90.1%,94.1%,97.3%,111%
CN(CCCCCl)P(=O)(OCc1ccc([N+](=O)[O-])o1)C(F)(F)C[C@H](NC(=O)CNC(=O)c1ccc(N=[N+]=[N-])cc1)C(=O)NCCc1ccc(O)cc1 (stereo not given in full),99.4%,105%,93.8%,118%,105%,108%,-66.9% (active),99%,109%,36.9%
